Laboratory results as given in PubChem BioAssay (NCATS).
Inconclusive results are not listed. Where a call stands in place of a potency, no number is given. A number with no mark means an inactive call. Active and inactive are the calls of the source. The call rests on the fitted dose curve; in most records, active means well fitted curve in the direction sought with a large enough effect; inconclusive means small, poorly fitted or top-dose-only effect, or another doubt; inactive means no such curve, though single readings can be large; an effect the other way counts as inactive or inconclusive.

Key:
[1] = target: Rap guanine nucleotide exchange factor 3 (Homo sapiens) (UniProt O95398); assay: Confirmatory qHTS for antagonist of cAMP-regulated guanine nucleotide exchange factor 3 (EPAC1) (AID 1645880); conditions: EPAC1 Rap1B-BODIPY-GDP exchange, fluorescence; series mostly up to 115 µM; further: nearly all actives have a fitted effect of over 55% in size; further: potency means the concentration at half of the fitted maximal effect
Rap guanine nucleotide exchange factor 3 (Homo sapiens), sequence (O95398 whole entry, looked up): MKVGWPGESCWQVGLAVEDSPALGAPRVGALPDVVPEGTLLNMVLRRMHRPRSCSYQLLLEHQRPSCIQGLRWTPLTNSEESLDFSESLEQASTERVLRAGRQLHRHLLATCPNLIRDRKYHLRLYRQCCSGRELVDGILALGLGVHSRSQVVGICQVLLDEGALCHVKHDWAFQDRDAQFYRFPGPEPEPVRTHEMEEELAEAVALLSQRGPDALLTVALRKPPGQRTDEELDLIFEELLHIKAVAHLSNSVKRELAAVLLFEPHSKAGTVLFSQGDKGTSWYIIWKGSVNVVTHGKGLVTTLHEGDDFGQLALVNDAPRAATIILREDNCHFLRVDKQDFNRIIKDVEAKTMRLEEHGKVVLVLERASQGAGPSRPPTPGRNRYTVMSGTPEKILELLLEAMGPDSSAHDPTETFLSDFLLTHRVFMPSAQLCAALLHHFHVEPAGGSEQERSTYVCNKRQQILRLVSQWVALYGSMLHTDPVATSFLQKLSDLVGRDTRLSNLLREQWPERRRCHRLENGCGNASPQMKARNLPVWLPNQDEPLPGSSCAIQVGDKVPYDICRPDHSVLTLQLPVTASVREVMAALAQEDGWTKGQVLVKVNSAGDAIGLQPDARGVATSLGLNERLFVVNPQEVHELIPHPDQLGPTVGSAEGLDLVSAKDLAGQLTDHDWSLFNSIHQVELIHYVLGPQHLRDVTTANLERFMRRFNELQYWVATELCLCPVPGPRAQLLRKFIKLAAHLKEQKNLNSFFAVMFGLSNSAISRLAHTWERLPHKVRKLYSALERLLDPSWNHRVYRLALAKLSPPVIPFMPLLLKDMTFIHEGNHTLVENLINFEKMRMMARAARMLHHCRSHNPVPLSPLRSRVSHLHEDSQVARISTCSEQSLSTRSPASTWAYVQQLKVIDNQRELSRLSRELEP
How it was run: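 Released BODIPY-GDP fluoresces less than Rap1-bound BODIPY-GDP; the signal is followed at 480/540 nm at 5-min intervals over 30 min, after 5 min at room temperature. Reactions contain 100 nM EPAC1, 250 nM RAP1B-BODIPY-GDP and 50 uM GDP; results are normalized to ATA and DMSO.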

[2] = target: Rap guanine nucleotide exchange factor 3 (Homo sapiens) (UniProt O95398); assay: Confirmatory qHTS for agonist of cAMP-regulated guanine nucleotide exchange factor 3 (EPAC1) (AID 1645881); conditions: EPAC1 Rap1B BODIPY-GDP exchange fluorescence; series mostly up to 154 µM; further: nearly all actives have a fitted effect of over 75% in size; further: potency means the concentration at half of the fitted maximal effect;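 on activation: EPAC1 catalysed release of BODIPY-GDP from Rap1B seen as fluorescence loss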
[3] = target: Rap guanine nucleotide exchange factor 4 (Homo sapiens) (UniProt Q8WZA2); assay: Confirmatory qHTS for agonist of cAMP-regulated guanine nucleotide exchange factor 4 (EPAC2) (AID 1645884); conditions: EPAC2 GEF activity, Rap1B-BODIPY-GDP fluorescence; series mostly up to 154 µM;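 further: nucleotide exchange releases bodipy-GDP from Rap1 and this lowers its fluorescence; nearly all actives have a fitted effect of over 65% in size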; further: potency means the concentration at half of the fitted maximal effect
Rap guanine nucleotide exchange factor 4 (Homo sapiens), sequence (Q8WZA2 whole entry, looked up): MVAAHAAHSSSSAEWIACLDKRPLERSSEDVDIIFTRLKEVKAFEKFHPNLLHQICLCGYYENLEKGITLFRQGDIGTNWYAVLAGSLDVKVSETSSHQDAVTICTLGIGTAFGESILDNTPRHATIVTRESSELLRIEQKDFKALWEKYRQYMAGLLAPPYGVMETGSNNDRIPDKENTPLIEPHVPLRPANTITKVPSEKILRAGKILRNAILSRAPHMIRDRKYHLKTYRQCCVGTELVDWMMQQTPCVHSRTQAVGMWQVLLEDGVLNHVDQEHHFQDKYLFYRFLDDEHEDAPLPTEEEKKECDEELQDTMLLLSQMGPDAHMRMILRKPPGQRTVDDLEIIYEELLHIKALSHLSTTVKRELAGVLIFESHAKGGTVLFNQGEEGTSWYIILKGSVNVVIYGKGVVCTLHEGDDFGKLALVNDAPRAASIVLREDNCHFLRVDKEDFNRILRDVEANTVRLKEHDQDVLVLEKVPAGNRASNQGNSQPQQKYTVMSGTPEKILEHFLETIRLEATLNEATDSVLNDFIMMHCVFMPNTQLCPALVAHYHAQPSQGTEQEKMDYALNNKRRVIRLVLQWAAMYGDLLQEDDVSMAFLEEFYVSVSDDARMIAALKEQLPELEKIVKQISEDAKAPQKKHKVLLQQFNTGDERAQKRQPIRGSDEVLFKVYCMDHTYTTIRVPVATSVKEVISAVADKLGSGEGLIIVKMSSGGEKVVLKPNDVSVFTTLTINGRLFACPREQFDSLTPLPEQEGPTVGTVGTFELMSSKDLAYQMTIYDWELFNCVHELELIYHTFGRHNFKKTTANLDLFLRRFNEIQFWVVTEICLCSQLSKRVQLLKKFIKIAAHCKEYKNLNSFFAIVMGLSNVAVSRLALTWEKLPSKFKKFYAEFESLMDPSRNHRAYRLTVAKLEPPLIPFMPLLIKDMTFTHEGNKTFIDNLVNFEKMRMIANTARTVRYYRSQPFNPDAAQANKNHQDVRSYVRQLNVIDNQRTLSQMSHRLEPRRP

[4] = target: Rap guanine nucleotide exchange factor 4 (Homo sapiens) (UniProt Q8WZA2); assay: Confirmatory qHTS for antagonist of cAMP-regulated guanine nucleotide exchange factor 4 (EPAC2) (AID 1645885); conditions: EPAC2 Rap1B-BODIPY-GDP exchange fluorescence, biochemical; series mostly up to 114 µM; further: nearly all actives have a fitted effect of over 25% in size; further: potency means the concentration at half of the fitted maximal effect
[5] = target: Rap guanine nucleotide exchange factor 3 (Homo sapiens) (UniProt O95398); assay: Counterscreen qHTS for antagonist of cAMP-regulated guanine nucleotide exchange factor 3 (EPAC1) (AID 1645888); conditions: Rap1B-BODIPY-GDP nucleotide exchange, fluorescence; series mostly up to 154 µM
How it was run: (§1)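 Rap1B–BODIPY-GDP (250 nM) with 50 uM GDP; compounds pin-transferred to 9.74 nM–152 uM final (activator) or from 7.32 nM upwards (inhibitor). Fluorescence Ex/Em 480/540 nm read at 5 and 30 min, then after adding cAMP or buffer, at room temperature.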

[6] = target: Rap guanine nucleotide exchange factor 3 (Homo sapiens) (UniProt O95398); assay: Counterscreen qHTS for agonist of cAMP-regulated guanine nucleotide exchange factor 3 (EPAC1) (AID 1645889); conditions: EPAC1 Rap1B-BODIPY-GDP exchange, fluorescence; series mostly up to 154 µM; further: nearly all actives have a fitted effect of over 40% in size; further: potency means the concentration at half of the fitted maximal effect
How it was run: as §1

**Q.** `Cc1ccc(N2C(=O)NC(=O)/C(=C\c3cc(C)n(-c4sc5c(c4C#N)CCCC5)c3C)C2=O)cc1` was tested. Which Potency [1] did it give?
**A.** 16.9 µM (active)

**Q.** What about the Potency [2] of the same molecule?
**A.** inactive

**Q.** And the Potency [3]?
**A.** inactive

**Q.** And the Potency [4]?
**A.** inactive

**Q.** And the outcome [5]?
**A.** inactive

**Q.** For `Cc1ccc(N2C(=O)NC(=O)/C(=C\C=C\c3ccco3)C2=O)cc1C`, which Potency [1] is on record?
**A.** 33.8 µM (active)

**Q.** What about the Potency [2] of the same molecule?
**A.** inactive

**Q.** What about the Potency [3] of the same molecule?
**A.** inactive

**Q.** What about the Potency [4] of the same molecule?
**A.** inactive

**Q.** What about the outcome [5] of the same molecule?
**A.** inactive

**Q.** And the Potency [6]?
**A.** inactive

**Q.** Which results are given for `CCc1nc2ccccc2c(=O)n1-c1ccccc1OC`?
**A.** Potency [1]: inactive; Potency [2]: inactive; Potency [3]: inactive; Potency [4]: 33.8 µM (active); outcome [5]: inactive; Potency [6]: inactive

**Q.** Which Potency [1] does the source give for `CC(Cc1ccc(O)cc1)NCC(O)c1ccc(O)c(O)c1` (configuration not stated) here?
**A.** 22.4 µM (active)

**Q.** What about the Potency [2] of the same molecule?
**A.** inactive

**Q.** And the activation [3]?
**A.** -2.87% [at 17.1 µM, percent relative to cAMP agonist control]

**Q.** And the activity change, negative = inhibition [4]?
**A.** -0.704% [at 12.7 µM]

**Q.** And the activity change, negative = inhibition [5]?
**A.** 6.78% [at 30.8 µM]

**Q.** How did the Potency [1] turn out when `O=C1NC(=S)N(c2ccccc2)C(=O)/C1=C/c1ccco1` was run?
**A.** 9.53 µM (active)

**Q.** And the Potency [2]?
**A.** inactive

**Q.** What about the Potency [3] of the same molecule?
**A.** inactive

**Q.** And the Potency [4]?
**A.** inactive

**Q.** What about the outcome [5] of the same molecule?
**A.** inactive

**Q.** And the Potency [6]?
**A.** inactive

**Q.** For `O=C1Nc2ccccc2/C1=C/c1nc2ccccc2c(=O)n1-c1ccc(O)cc1`, which Potency [1] is on record?
**A.** 35.5 µM (active)

**Q.** What about the Potency [2] of the same molecule?
**A.** inactive

**Q.** And the activation [3]?
**A.** 2.57% [at 17.1 µM, percent relative to cAMP agonist control]

**Q.** What about the activity change, negative = inhibition [4] of the same molecule?
**A.** 0.205% [at 12.7 µM]

**Q.** And the activity change, negative = inhibition [5]?
**A.** -7.19% [at 30.8 µM]

**Q.** What about the activation [6] of the same molecule?
**A.** 1.32% [at 30.8 µM]

**Q.** `Cn1cc(C=C2C(=O)NC(=O)NC2=O)c2ccccc21` was tested. Which Potency [1] did it give?
**A.** inactive

**Q.** And the Potency [2]?
**A.** 79.4 µM (active)

**Q.** And the Potency [3]?
**A.** 63.1 µM (active)

**Q.** And the Potency [4]?
**A.** 75.7 µM (active)

**Q.** What about the outcome [5] of the same molecule?
**A.** inactive

**Q.** What about the Potency [6] of the same molecule?
**A.** inactive

**Q.** Which results are given for `O=C1NC(=O)N(Cc2ccc(F)cc2)C(=O)/C1=C\c1ccc([N+](=O)[O-])s1`?
**A.** Potency [1]: 12 µM (active); Potency [2]: inactive; Potency [3]: inactive; Potency [4]: inactive; outcome [5]: inactive; Potency [6]: 22.4 µM (active)

**Q.** How did the Potency [1] turn out when `O=C(O)CC1OCC=C2CN3CCC45C6=CC(=O)C(=O)C([N+](=O)[O-])=C6NC4C1C2CC35` (configuration not stated) was run?
**A.** inactive

**Q.** And the Potency [2]?
**A.** inactive

**Q.** What about the Potency [3] of the same molecule?
**A.** inactive

**Q.** What about the Potency [4] of the same molecule?
**A.** inactive

**Q.** And the outcome [5]?
**A.** inactive

**Q.** And the Potency [6]?
**A.** inactive

**Q.** Which results are given for `O=C1NCN(c2ccccc2)C12CCN(C(c1cc3ccccc3o1)c1nnnn1C1CCCC1)CC2` (configuration not stated)?
**A.** Potency [1]: inactive; Potency [2]: inactive; activation [3]: 13.1% [at 17.1 µM, percent relative to cAMP agonist control]; activity change, negative = inhibition [4]: -12.5% [at 12.7 µM]; activity change, negative = inhibition [5]: -0.487% [at 30.8 µM]

**Q.** What does the source list for `O=Cc1c(C(=O)O)n(Cc2ccc(Cl)cc2)c2ccccc12`?
**A.** Potency [1]: inactive; Potency [2]: inactive; Potency [3]: inactive; Potency [4]: 42.6 µM (active); outcome [5]: inactive; Potency [6]: 15.8 µM (active)

**Q.** With `COc1ccc(OCC(=O)N2CCN(CC3CC4C=CC3C4)CC2)cc1` (configuration not stated) as the molecule, how does the Potency [1] read?
**A.** inactive

**Q.** What about the Potency [2] of the same molecule?
**A.** inactive

**Q.** What about the activation [3] of the same molecule?
**A.** 6.59% [at 17.1 µM, percent relative to cAMP agonist control]

**Q.** And the activity change, negative = inhibition [4]?
**A.** 6.27% [at 12.7 µM]

**Q.** What about the activity change, negative = inhibition [5] of the same molecule?
**A.** -7.66% [at 30.8 µM]

**Q.** What about the activation [6] of the same molecule?
**A.** 5.29% [at 30.8 µM]

**Q.** Which Potency [1] does the source give for `Cc1cc(/C=C2/C(=O)NC(=O)N(Cc3ccco3)C2=O)c(C)n1-c1ccccc1O` here?
**A.** 44.7 µM (active)

**Q.** What about the Potency [2] of the same molecule?
**A.** inactive

**Q.** What about the activation [3] of the same molecule?
**A.** 11.8% [at 17.1 µM, percent relative to cAMP agonist control]

**Q.** And the Potency [4]?
**A.** 0.19 µM (active)

**Q.** What about the activity change, negative = inhibition [5] of the same molecule?
**A.** -13.1% [at 30.8 µM]

**Q.** And the activation [6]?
**A.** 17.9% [at 30.8 µM]

**Q.** For `O=C1NC(=O)N(c2cccc(Cl)c2)C(=O)/C1=C\c1ccc(Sc2nc3ccccc3[nH]2)o1`, which Potency [1] is on record?
**A.** 28.2 µM (active)

**Q.** What about the Potency [2] of the same molecule?
**A.** inactive

**Q.** What about the activation [3] of the same molecule?
**A.** 5.77% [at 17.1 µM, percent relative to cAMP agonist control]

**Q.** And the activity change, negative = inhibition [4]?
**A.** 0.757% [at 12.7 µM]

**Q.** What about the activity change, negative = inhibition [5] of the same molecule?
**A.** 2.39% [at 30.8 µM]

**Q.** Which results are given for `N#CC(C#N)=NNc1ccc(S(N)(=O)=O)cc1`?
**A.** Potency [1]: 44.7 µM (active); Potency [2]: inactive; activation [3]: 3.48% [at 17.1 µM, percent relative to cAMP agonist control]; activity change, negative = inhibition [4]: 1.67% [at 12.7 µM]; activity change, negative = inhibition [5]: -8.77% [at 30.8 µM]

**Q.** Which Potency [1] does the source give for `CCCNC(=O)N1[C@H]2CC[C@@H]1C(C(=O)OC)=C(c1ccc(F)cc1OCc1ccccc1)C2` here?
**A.** inactive

**Q.** What about the Potency [2] of the same molecule?
**A.** inactive

**Q.** What about the Potency [3] of the same molecule?
**A.** inactive

**Q.** What about the Potency [4] of the same molecule?
**A.** inactive

**Q.** What about the outcome [5] of the same molecule?
**A.** inactive

**Q.** For `Cc1cc(/C=C2\C(=O)NC(=O)N(c3ccc(Cl)cc3)C2=O)c(C)n1-c1sc2c(c1C#N)CCCC2`, which Potency [1] is on record?
**A.** 11.2 µM (active)

**Q.** What about the Potency [2] of the same molecule?
**A.** inactive

**Q.** What about the activation [3] of the same molecule?
**A.** 3.87% [at 17.1 µM, percent relative to cAMP agonist control]

**Q.** And the activity change, negative = inhibition [4]?
**A.** -14.9% [at 12.7 µM]

**Q.** And the activity change, negative = inhibition [5]?
**A.** -13.5% [at 30.8 µM]

**Q.** With `Cc1c2cnn(CC(=O)N3CCC4(CC3)OCCO4)c(=O)c2c(C)n1Cc1ccc(F)cc1` as the molecule, how does the Potency [1] read?
**A.** inactive

**Q.** And the Potency [2]?
**A.** inactive

**Q.** What about the Potency [3] of the same molecule?
**A.** inactive

**Q.** What about the Potency [4] of the same molecule?
**A.** inactive

**Q.** What about the outcome [5] of the same molecule?
**A.** inactive

**Q.** `Cc1ccc(C)c(Cn2c(C(=O)O)c(C=O)c3ccccc32)c1` was tested. Which Potency [1] did it give?
**A.** inactive

**Q.** What about the Potency [2] of the same molecule?
**A.** inactive

**Q.** And the activation [3]?
**A.** 10% [at 17.1 µM, percent relative to cAMP agonist control]

**Q.** And the activity change, negative = inhibition [4]?
**A.** 3.6% [at 12.7 µM]

**Q.** And the activity change, negative = inhibition [5]?
**A.** -5.1% [at 30.8 µM]

**Q.** What about the activation [6] of the same molecule?
**A.** 9.64% [at 30.8 µM]

**Q.** `Cc1ccc(N2C(=O)NC(=O)/C(=C\C=C\c3ccco3)C2=O)cc1` was tested. Which Potency [1] did it give?
**A.** 42.6 µM (active)

**Q.** And the Potency [2]?
**A.** inactive

**Q.** And the Potency [3]?
**A.** inactive

**Q.** And the Potency [4]?
**A.** inactive

**Q.** And the outcome [5]?
**A.** inactive

**Q.** How did the Potency [1] turn out when `OC1/C(=C/c2ccc(C(F)(F)F)cc2)N2CCC1CC2` (configuration not stated) was run?
**A.** inactive

**Q.** And the Potency [2]?
**A.** inactive

**Q.** And the Potency [3]?
**A.** inactive

**Q.** What about the Potency [4] of the same molecule?
**A.** inactive

**Q.** And the outcome [5]?
**A.** inactive

**Q.** And the Potency [6]?
**A.** inactive
